# From ChEMBL document CHEMBL3988442, “University of Dundee, Small-Polar-MMV Screening Library” (2021)
# The whole screen tested about 48,000 compounds, of which about 13,000 (27%) showed an effect of 50% or more. The list shows a part of the results.
# System: Wolbachia pipientis
# Experiment: Anti-Wolbachia Cell-Based Screen
# Format: functional
# Design: scale not given: in the data most compounds retested in dose-response had high values
# Conditions: 5 µM
row,Structure (SMILES),Percent Effect
1,CCCN(CC)c1cc(C2CCNCC2)nc(C)n1,112.1%
2,O=C(N[C@H]1COC[C@@H]1N1CCCC1)c1csc(Cc2ccccc2)n1,115.4%
3,Cl.O=C(NCC1CCC2(CCNCC2)O1)C1CC1 (stereo unspecified),-17.62%
4,Cc1cccc(CN2C[C@@H](NC(=O)C3CCC3)[C@H]3COC[C@H]32)n1,5.905%
5,COc1ccc(-c2ccccc2CCN)c(OC)c1,16.22%
6,CC(C)N(C)Cc1cncc2c1CCN(CC(=O)N(C)C)C2.Cl.Cl.Cl,105.8%
7,Cc1noc(C)c1CN1C[C@@H]2CN(C(=O)c3cscn3)C[C@@H]2C1,-4.527%
8,CNc1ncc(CN(C)c2ncnc3onc(C)c23)cn1,70.58%
9,CC(C)c1cc(N2CCC3(CC2)CN(C)CCN3C)ncn1,-0.4054%
10,Cl.Cl.Cn1ccc(CN2CCOCC23CCNCC3)n1,-7.915%
11,CCN(CC)CCN1CCO[C@H]2[C@@H](OCc3ccccn3)CC[C@@H]21,-0.06843%
12,CC[C@H](C)[C@@H](CO)NC(C)Cc1ccccc1F (stereo partly specified),127.2%
13,N#Cc1cnc2ccccc2c1N1CCNCC1,-0.76%
14,CCc1ccc(OCC(=O)N2CCN(CC)CC2)cc1,-2.93%
15,CC[C@H]1CN2CC[C@H]1C[C@@H]2CNC(=O)Nc1cccc(C#N)c1,1.181%
16,CNCC[C@H]1CC(C)(C)Oc2ccc(C)cc21,99.82%
17,CC(=O)N1CCC2(CCN(CC(C)C)C2)C1 (stereo unspecified),-12.71%
18,CC(C)N1CCOC(c2ccnc(N(C)C)n2)C1 (stereo unspecified),82.78%
19,COc1cccc(CC(C)NCC(=O)Nc2ccccc2C)c1 (stereo unspecified),0.2022%
20,CCC1=N[C@@]2(CC[C@@H]3CN(CC)C[C@@H]32)C(=O)N1C,107.7%
21,CO[C@H]1CN(CC2CC2)[C@@H]2CCCO[C@H]12.O=C(O)C(F)(F)F,102.7%

row,Structure (SMILES),Percent Effect
1,CNc1cc(C2CCCNC2)nc(C)n1.Cl.Cl (stereo unspecified),69.51%
2,CC(C)(C)CC(=O)N1C[C@@H]2C[C@H]1CN2.Cl,-16.89%
3,Cc1cc(CN2C[C@@H]3CN(Cc4ccsc4)CCO[C@@H]3C2)no1,-0.7027%
4,CN1CCN([C@@H]2CN(C(=O)c3ccnnc3)[C@@H]3CCCO[C@H]23)CC1,-8.561%
5,O=C(C1CCC1)N1CCN(Cc2cccnc2)[C@H]2CS(=O)(=O)C[C@H]21,-3.397%
6,N#Cc1ccc(NCCc2n[nH]c(=O)[nH]2)cc1Cl,-5.304%
7,Cc1csc(CN2C[C@@H]3CN(C)CCO[C@@H]3C2)n1,8.009%
8,COc1cc(CNC(C)Cn2cccn2)cc(OC)c1OC.Cl (stereo unspecified),-0.312%
9,Cc1nnsc1CN1C[C@H]2CC[C@@H]1CN(Cc1ccccn1)C2,-5.416%
10,CCCS(=O)(=O)N1CCOC2(CCCN(Cc3ccccn3)C2)C1.O=C(O)C(F)(F)F (stereo unspecified),106.1%
11,CC(C)OCCNC1(c2ccc(F)cc2)CCOCC1,3.648%
12,O=C(O)C(F)(F)F.O=C([C@@H]1C[C@@H]2CCN(Cc3ccccn3)C[C@H]2O1)N1CCCO1,-15.19%
13,COCC1CC2(CCN(c3cccc(C)n3)CC2)CN1C(C)C.O=C(O)C(F)(F)F.O=C(O)C(F)(F)F (stereo unspecified),94.82%
14,O=C(C1CCCCC1)N1CCO[C@@H]2CNC[C@@H]21,-9.765%
15,Cn1nc(-c2cccs2)cc1[C@H]1CN2CC[C@H]1C[C@@H]2CNS(C)(=O)=O,-2.456%
16,Cc1oncc1C(=O)N[C@@H]1CN(CC2CC2)C[C@@H]2CCCO[C@@H]21.O=C(O)C(F)(F)F,91.11%
17,CCOCCN1CCO[C@H]2[C@H](OCc3ccccn3)CC[C@@H]21.O=C(O)C(F)(F)F.O=C(O)C(F)(F)F,26.08%
18,CCN1CCC2(CCC1=O)CN(c1nccc(N)n1)CCN2C (stereo unspecified),-7.397%
19,CC(Cn1ccnc1)NCc1csc2c1CCCC2 (stereo unspecified),-4.512%
20,CCO[C@H]1CN(CC2CC2)[C@@H]2CCCO[C@H]12.O=C(O)C(F)(F)F,109.7%
21,CC(C)N1CCO[C@H]2CN(C(=O)c3ccncc3F)C[C@H]21.O=C(O)C(F)(F)F,-21.77%

row,Structure (SMILES),Percent Effect
1,CCN1CCc2c(CNC(=O)c3nccn3C)cncc2C1.Cl.Cl.Cl,11.07%
2,COC(=O)C(CO)NC(=O)c1cn(Cc2ccccc2F)nn1 (stereo unspecified),-17.52%
3,O=C(C[C@@H]1COC[C@H]2CN(Cc3cccnc3)C[C@@H]12)N1CCCC1.O=C(O)C(F)(F)F.O=C(O)C(F)(F)F,109.1%
4,CO[C@@H]1CC[C@H]2[C@H]1OCCN2CC1CCOCC1.O=C(O)C(F)(F)F,4.293%
5,CCc1noc(CC)c1CC(=O)N1CCN(C(C#N)C(C)C)CC1 (stereo unspecified),-3.422%
6,c1cnc(N2CCOCC3(CNCCO3)C2)nc1 (stereo unspecified),-30.03%
7,Cc1ccccc1CC(=O)N1C[C@H]2CC[C@@H]1CN(Cc1cccnc1)C2,5.499%
8,Cc1cccc(CN2CCC3(CCN(c4cccnc4)C3=O)C2)n1.O=C(O)C(F)(F)F.O=C(O)C(F)(F)F (stereo unspecified),-4.819%
9,O=C(CC1CC1)N[C@@H]1CN(Cc2ccncc2)C[C@@H]2CCCO[C@@H]21.O=C(O)C(F)(F)F.O=C(O)C(F)(F)F,-9.965%
10,c1cc(CN2CC[C@H]3C[C@H](c4nc(C5CC5)cs4)O[C@@H]3C2)ccn1,0.1706%
11,Cc1cc(O)nc(C2CCCNC2)n1.Cl (stereo unspecified),166.7%
12,Cl.Cl.c1cnc(NCc2cncc3c2CCN(CC2CC2)C3)nc1,93.82%
13,Cc1nc(CN2CCO[C@@H]3CC(COc4ccccn4)C[C@H]32)cs1.O=C(O)C(F)(F)F.O=C(O)C(F)(F)F (stereo partly specified),94.34%
14,O=C(O)C(F)(F)F.O=C(O)C(F)(F)F.c1cnc2c(c1)CN(C1CCOC1)CCN2CC1CC1 (stereo unspecified),-0.9537%
15,CCCN1CCN(C(=O)Cc2nc(-c3ccco3)oc2C)CC1,1.326%
16,O=C(O)C(F)(F)F.O=C(O)C(F)(F)F.c1ccc(O[C@@H]2CC[C@H]3[C@H]2OCCN3CC2CCOCC2)nc1,-13.85%
17,Cc1nc(C)c(CC(=O)N2C[C@@H]3CC[C@H](C2)N(CC2CCC2)C3)c(=O)[nH]1,-4.383%
18,CNC(=O)[C@H]1C[C@@H]2CN(c3cc(OC)ncn3)C[C@@H]2N1C(C)C,-9.424%
19,O=C(NC[C@H]1C[C@@H]2CCN1C[C@@H]2CN1CCOCC1)Nc1ccccc1,10.54%
20,COc1ccc(CNC(C)Cn2cccn2)cc1F (stereo unspecified),80.61%
21,CC(C)N1CCN(C)C2(CCN(C(=O)c3ccnnc3)CC2)C1=O,-6.646%

row,Structure (SMILES),Percent Effect
1,Cc1ccc(C(=O)N2C[C@@H]3CCN(C(C)C)C[C@@H]3C2)cn1.O=C(O)C(F)(F)F,-22.14%
2,Cl.Cl.O=C(N[C@H]1CN[C@H]2CCCO[C@H]21)c1cccnc1,-6.399%
3,COc1c(CNCCc2c[nH]c3cc(F)ccc23)c(C)nn1C,86.39%
4,COc1cc(CNC(C)Cn2cccn2)cc2c1OCCO2.Cl (stereo unspecified),99.62%
5,CCN(Cc1cccnc1)CC1CCCO1 (stereo unspecified),-10.66%
6,COc1ccc(C2SCC(=O)Nc3ccsc32)cc1 (stereo unspecified),24.55%
7,CO[C@H]1CCN(S(=O)(=O)N(C)C)[C@@H]2CN(Cc3cccnc3)C[C@H]12.O=C(O)C(F)(F)F.O=C(O)C(F)(F)F,0.8682%
8,COCCN1CCCC12CCCN(c1ncccn1)C2 (stereo unspecified),-3.4%
9,CN(C)C(=O)COC[C@H]1CC[C@@H]2[C@@H](CCN2Cc2ccccn2)O1.O=C(O)C(F)(F)F.O=C(O)C(F)(F)F,-0.6188%
10,CCOc1ncccc1C(=O)N1CCN(C)C2(CCN(C)CC2)C1,-9.489%
11,CN1C(=O)C2(CCN(Cc3cccnc3)CC2)c2cccc(F)c21.Cl,9.194%
12,O=C(NC[C@H]1C[C@@H]2CCN1C[C@@H]2CN1CCCCC1)c1ccco1,3.904%
13,CNC(=O)[C@H]1C[C@@H]2CN(Cc3cccnc3OC)C[C@@H]2N1C(C)C.O=C(O)C(F)(F)F.O=C(O)C(F)(F)F.O=C(O)C(F)(F)F,5.567%
14,O=C(Cc1cccc(F)c1)N1CCN2C[C@H](Oc3cncnc3)C[C@H]2C1.O=C(O)C(F)(F)F,1.194%
15,CCN1CCN(C(=O)c2cn(Cc3ccccc3)c3ncccc23)CC1,118.7%
16,CCCOc1ccc(C2SCC(=O)Nc3c2c(=O)[nH]n3C(C)C)cc1 (stereo unspecified),107.1%
17,CC(C)CN1CCC2(CC1)C(=O)Nc1ccc(C(=O)NC(C)C)cc12.O=C(O)C(F)(F)F,99.87%
18,Cc1noc(C)c1CN1CC[C@H]2OCC[C@@]2(C(=O)N2CCCO2)C1.O=C(O)C(F)(F)F,-1.065%
